# Laboratory results taken from PubChem BioAssay AID1035470 (Broad Institute, 2014).
# The campaign covered roughly 1,800 compounds. Fewer than 10 were called active. Not shown: some 16% with an inconclusive outcome.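 Rule for the calls: active = compound lowering the normal-ribosome reporter at least twice as much as the humanized-ribosome reporter, growth loss under a set limit; inconclusive = no clear call, values can overlap the other calls; inactive = the rest.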 Not all results are given here. Entries with a potency or affinity are not part of this list.
# Experiment: growth inhibition of wild-type GFP E. coli versus G2058-humanized strain, dose response, G2058 mutant RFP vs wild-type GFP, cherry-pick, two tests (AID 1035470)
# Settings: E. coli WT-GFP vs G2058-humanized RFP, fluorescence, 24 h; series mostly up to 50 µM
row,SMILES,outcome
1,CCOc1ccccc1C(=O)NCC(=O)OCCOc1cccc(Cl)c1,inactive
2,O=C(Nc1cc(F)ccc1F)N1CCCCN2[C@@H](CO)[C@H](c3ccc(-c4ccncc4)cc3)[C@@H]2C1,inactive
3,O=S1(=O)N[C@H](Cc2ccccc2)COc2cc(N3CCSCC3)ccc21,inactive
4,COc1cccc(NC(=O)c2ccc(NCCCN3CCC(C)CC3)c([N+](=O)[O-])c2)c1,inactive
5,Cc1noc(C)c1S(=O)(=O)N(Cc1ccccc1)C(C)C,inactive
6,Cc1ccc(-c2c(=O)n(O)c3ccccc3[n+]2[O-])cc1,inactive
7,Cc1nn2c(C)c(C(=O)Nc3ccccc3)cnc2c1-c1ccccc1,inactive
8,CC(C)(C)S(=O)(=O)Cc1nc(-c2ccc(Cl)c(Cl)c2)cs1,inactive
9,CCCCc1cc2c(cc1NC(=O)CN1CCCCC1)OCCO2,inactive
10,COC(=O)c1ccsc1NC(=O)c1cccc(OC)c1,inactive
11,O=[N+]([O-])c1ccc(O)c(CSc2nnnn2-c2ccccc2)c1,inactive
12,COCC(C)NC(=O)c1nn(Cc2ccccc2)c(=O)c2ccccc12 (stereo unspecified),inactive
13,Cc1ccc(NC(=O)C[n+]2cc(-c3ccccc3)n3c2CCC3)c(C)c1,inactive
14,COc1cc(OC)c(NS(=O)(=O)c2cccc(C(=O)OCC(=O)NCC3CCCO3)c2)cc1Cl (stereo unspecified),inactive
15,Cc1ccc(Nc2nc(C(=O)NCC3CCCO3)cs2)cc1 (stereo unspecified),inactive
16,CCOC(=O)c1cccc(OS(=O)(=O)Cc2ccccc2)c1,inactive
17,Cc1ccc(S(=O)(=O)NCc2c(-c3ccccc3)noc2C)cc1,inactive
18,Cc1ccc(NC(=O)COC(=O)CCNS(=O)(=O)c2c(Cl)cccc2Cl)cc1,inactive
19,CC1CCN(C(=O)COC(=O)c2ccccc2NC(=O)c2ccco2)CC1,inactive
20,CCc1cccc(NC(=O)c2ccc3c(=O)n4c(nc3c2)CCCCC4)c1,inactive
21,Cc1cc(C)cc(NC(=O)COC(=O)CC2CCCC2)c1,inactive
22,CCn1c(COc2cccc(OC)c2)nnc1SCC(=O)Nc1cc(OC)ccc1OC,inactive
23,COc1ccc(S(=O)(=O)N2CCOc3ccccc32)cc1,inactive

row,SMILES,outcome
1,COc1ccc(-n2nc3cc(N)c(Br)cc3n2)cc1,inactive
2,COC(=O)[C@]1(Sc2ccc(C)cc2)CC(=O)N[C@@H]1c1ccccc1,inactive
3,O=C(CSc1nc2ccccc2n1S(=O)(=O)c1cccc([N+](=O)[O-])c1)NCCc1ccccc1,inactive
4,S=c1[nH]nc(-c2ccc3ccccc3n2)n1-c1ccc2c(c1)OCCO2,inactive
5,Cc1ccnc(NS(=O)(=O)c2ccc(NC(=O)c3ccc4c(c3)OCCO4)cc2)n1,inactive
6,COc1ccc(OC)c(-c2nn(-c3ccccc3)cc2C(=O)N2CCc3ccccc3C2)c1,inactive
7,COC(=O)c1sccc1NC(=O)CNC(=O)c1ccccc1,inactive
8,Cc1c(Cc2ccccc2)sc(NC(=O)Cc2ccccc2)c1C(N)=O,inactive
9,O=C(Cc1c(F)cccc1Cl)N(Cc1ccccc1)c1ccccn1,inactive
10,Cc1ccoc1C(=O)Nc1ccc2ccccc2c1,inactive
11,Cc1cc(CNC(=O)c2cc(-c3ccccc3)nc3ccccc23)nn1C,inactive
12,Cc1cccc(-c2nsc(SCC(=O)NCC3CCCO3)n2)c1 (stereo unspecified),inactive
13,Cc1ccc2nc(N(CCN(C)C)C(=O)C3CCN(S(=O)(=O)c4cccs4)CC3)sc2c1,inactive
14,COc1ccc(-c2csc(NC(=O)c3ccoc3C)n2)cc1,inactive
15,CCC1CCCCN1C(=O)CSc1nnc(-c2cccc(Cl)c2)o1 (stereo unspecified),inactive
16,CCc1nc2ccccc2c(C(=O)OCC(=O)NC(=O)c2cccn2C)c1C,inactive
17,Cc1ccc(Cc2c(-c3ccc(C#N)cc3)nc3ccc(Br)cn23)cc1,inactive
18,CCOC(=O)c1cnc2ccc(OCC)cc2c1NCCCN1CCOCC1,inactive
19,CCOC(=O)C(CC)Sc1cc(C)nc2ccc(OC)cc12 (stereo unspecified),inactive
20,COc1ccc(C(=O)COc2ccc(F)cc2)c(O)c1,inactive
21,Cc1cccc(-c2cc3nc4c(c(N5CCOCC5)n3n2)CCCC4)c1,inactive
22,Cc1cccc(NS(=O)(=O)c2cc3c(cc2C)NC(=O)CO3)c1,inactive
23,Cc1cccc(OCCn2c(=O)oc3ccc(C)cc32)c1,inactive

row,SMILES,outcome
1,CC(=O)Nc1cccc(NC(=O)CCN2C(=O)c3ccccc3S2(=O)=O)c1,inactive
2,c1cncc(-c2nc3cc4ccccc4cc3[nH]2)c1,inactive
3,Cc1ccccc1S(=O)(=O)c1cc2ccccc2nc1N,inactive
4,COc1ccccc1-c1noc2ncnc(Nc3ccccc3C)c12,inactive
5,COc1ccccc1Cc1c(-c2ccc(F)cc2)nc2ccc(Br)cn12,inactive
6,COc1ccc(-c2nc(C3CCCCC3)no2)cc1OC,inactive
7,c1ccc(Sc2ncnc3ccccc23)cc1,inactive
8,COc1cccc(NC(=O)C(C)SCc2ccccc2)c1 (stereo unspecified),inactive
9,Cc1cc(Br)ccc1NC(=O)c1ccco1,inactive
10,O=C(CSCc1cnn(-c2ccccc2)c1-n1cccc1)NCc1cccnc1,inactive
11,O=C(Nc1ccc(Cl)c(Cl)c1)c1ccc(Cl)c(Cl)c1,inactive
12,O=[N+]([O-])c1ccc2nc(-c3ccccc3[N+](=O)[O-])[nH]c2c1,inactive
13,O=c1c2ccccc2nc(SCc2ccccc2)n1CC1CCCO1 (stereo unspecified),inactive
14,CCOCCCNC(=O)C(NC(=O)c1ccccc1O)c1ccc(C)cc1 (stereo unspecified),inactive
15,COc1ccc(Nc2nc(N)c([N+](=O)[O-])c(N3CCCC3)n2)cc1,inactive
16,CS(=O)(=O)c1ccc(Cl)c(NC(=O)CSc2nncn2-c2ccccc2)c1,inactive
17,c1ccc(CSCc2ccccc2)cc1,inactive
18,O=C(Nc1ccc(Cl)c(Cl)c1)N[C@@H]1CC[C@@H](CCn2cc(C3CCCCC3)nn2)O[C@H]1CO,inactive
19,CCOc1ccc(NC(=O)CCc2nnc3ccc(N4CCC(C)CC4)nn23)cc1,inactive
20,Cc1csc(SCc2nc3scc(-c4ccccc4)c3c(=O)[nH]2)n1,inactive
21,CC(C)(C)c1ccc2c(c1)C(c1ccc3c(c1)OCO3)CC(=O)O2 (stereo unspecified),inactive
22,Cc1ccccc1Nc1c(-c2cccnc2)nc2ccc(Br)cn12,inactive
23,CC1(CCC(=O)N2CCCC(N3CCN(c4ccc(F)cc4)CC3)C2)CC1 (stereo unspecified),inactive

row,SMILES,outcome
1,C=CCn1c(C)cc(C(=O)CSc2nnc(C3CC3)n2C2CC2)c1C,inactive
2,c1ccc(-c2sc3ccccc3c2-c2ccc(OCCN3CCCCC3)cc2)cc1,inactive
3,CN(C(=O)COC(=O)CSc1ccc(C(N)=O)cc1[N+](=O)[O-])C1CCCCC1,inactive
4,CC(C)OCCCNC(=O)c1ccc(CS(=O)(=O)c2cccc(C(F)(F)F)c2)o1,inactive
5,COc1ccc(C(=O)Nc2cccc3ccccc23)cc1,inactive
6,CCS(=O)(=O)N1CCN(c2ccc([N+](=O)[O-])c(NCC3CCCO3)c2)CC1 (stereo unspecified),inactive
7,Cc1nn(S(=O)(=O)c2ccc(Cl)cc2)c(C)c1Sc1ccc([N+](=O)[O-])cc1,inactive
8,C[C@@H]1CN([C@@H](C)CO)C(=O)c2cc(NC(=O)Nc3cccc4ccccc34)ccc2O[C@@H](C)CCCCO[C@@H]1CN(C)C(=O)CCCN(C)C,inactive
9,O=C(COC(=O)C1CC2C=CC1C2)NCCc1ccccc1 (stereo unspecified),inactive
10,O=C(CN1CCCCC1)Nc1ccccc1-c1ccccc1,inactive
11,CN(Cc1ccc(Cl)s1)C(=O)CNC(=O)CNC(=O)c1ccc(Cl)cc1Cl,inactive
12,Cn1c(SCC(=O)Nc2ccccc2-c2ccccc2)nnc1-c1ccco1,inactive
13,O=C(CCCOc1ccccc1)NCCc1nc2ccccc2[nH]1,inactive
14,O=C(Cc1cccc(NC(=O)C2CCN(C(=O)C3CCCCC3)CC2)c1)Nc1cccc(C(=O)N2CCCC2)c1,inactive
15,COc1ccc(-c2noc(=O)n2Cc2ccccc2Cl)cc1,inactive
16,CN1CCSc2ccc(C(=O)Nc3cccc(F)c3)cc21,inactive
17,CC(C)c1ccc(-c2nc3ccccc3s2)cc1,inactive
18,Cc1ccc(-n2cc(CNCCN3CCOC3=O)c(-c3ccc(F)cc3)n2)cc1,inactive
19,Cc1ccc(NC(=O)c2ccc3ncsc3c2)cc1S(=O)(=O)N(C)C,inactive
20,CN(Cc1ccc([N+](=O)[O-])cc1)c1ccccc1,inactive
21,COc1ccc(CN2CCNC(=O)C2CC(=O)NCCCC2CCCC2)c(C)c1C (stereo unspecified),inactive
22,O=C1CCCCC1Nc1ccc(Br)cc1 (stereo unspecified),inactive
23,C[C@@H]1CCCCO[C@@H](CN(C)C)[C@@H](C)CN([C@H](C)CO)C(=O)c2cc(NC(=O)Nc3cccc4ccccc34)ccc2O1,inactive

row,SMILES,outcome
1,COc1ccc(NC(=O)CSc2n[nH]c(-c3ccncc3)n2)c([N+](=O)[O-])c1,inactive
2,Brc1ccc(Nc2ncnc3[nH]ncc23)cc1,inactive
3,Cc1cccc(-c2ccc([C@@H]3[C@@H](CO)N4CCCCN(S(=O)(=O)c5ccccc5C)C[C@H]34)cc2)c1,inactive
4,C[C@@H]1CN([C@@H](C)CO)S(=O)(=O)c2ccc(Br)cc2O[C@H]1CN(C)C(=O)c1ccccc1,inactive
5,Cc1cc(C)c(OCCN(C)Cc2ccccc2)c(Br)c1,inactive
6,C[C@@H](Nc1nc(-c2ccccc2)nc2c1oc1ccccc12)C(=O)O,inactive
7,CCOC(=O)c1ccc(NC(=O)c2ccc(OC(C)C)c(OC)c2)cc1,inactive
8,O=C(C[n+]1ccc(Cc2ccccc2)cc1)Nc1ccc([N+](=O)[O-])cc1Cl,inactive
9,O=C(OCC1COc2ccccc2O1)c1ccccc1F (stereo unspecified),inactive
10,O=C(Nc1ccc(-c2nnc3n2CCCCC3)cc1)c1cc2ccccc2o1,inactive
11,COc1ccc(NC(=O)c2cccc(Oc3ccc([N+](=O)[O-])cc3Cl)c2)cc1,inactive
12,COc1cccc(NC(=O)c2ccc(-c3ccc([N+](=O)[O-])cc3)o2)c1,inactive
13,O=C1CSC(c2cccnc2)N1Cc1ccc(Cl)c(Cl)c1 (stereo unspecified),inactive
14,COc1ccccc1NC(=O)N1CCCCN2[C@@H](CO)[C@H](c3ccc(C#Cc4ccccc4)cc3)[C@@H]2C1,inactive
15,C#CC(C)(C)NC(=O)c1ccc(-c2ccccc2F)cc1,inactive
16,CS(=O)(=O)Nc1ccccc1C(=O)NCCSc1ccccc1,inactive
17,COc1ccc(-c2cc(C(=O)O)nc3ccc4ccccc4c23)cc1OC,inactive
18,Oc1ccc(-c2csc(Nc3ncccn3)n2)cc1,inactive
19,CN(C)S(=O)(=O)c1ccc2oc(SCC(=O)NCC(F)(F)F)nc2c1,inactive
